Experimental data: PubChem BioAssay AID1030 (National Center for Advancing Translational Sciences (NCATS), 2008)
Values joined by “and” are separate entries in the source; they are usually repeats but may differ in a detail not shown here. Equal values may be shown once. In all, about 220,000 compounds went through this assay and about 16,000 (7.3%) were called active. Another 25% or so got no clear call; they are omitted. Calls follow the shape of the dose curve; as a rule, active = well fitted inhibition curve with a large enough effect (not every such curve was filed as active); inconclusive = small, poorly fitted or top-dose-only effect, or another doubt; inactive = no such curve, though single readings can be large or run the other way. The entries come from a sample that favours actives as a whole. The source holds several records for some structures; these can differ, active in one and inactive in another.

Each compound was assayed against Aldehyde dehydrogenase 1A1 (Homo sapiens) (UniProt P00352) (assay: qHTS Assay for Inhibitors of Aldehyde Dehydrogenase 1 (ALDH1A1)). Settings: Purified ALDH1A1, NADH fluorescence, propionaldehyde substrate; series mostly up to 75.3 µM; activity, negative = inhibition: at the top concentration.
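For activity, negative = inhibition in this document: plate controls were no enzyme wells and a reference inhibitor.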
Potency is read from the fitted curve at half-maximal effect.

Sequence of Aldehyde dehydrogenase 1A1 (Homo sapiens) (P00352 whole entry, looked up): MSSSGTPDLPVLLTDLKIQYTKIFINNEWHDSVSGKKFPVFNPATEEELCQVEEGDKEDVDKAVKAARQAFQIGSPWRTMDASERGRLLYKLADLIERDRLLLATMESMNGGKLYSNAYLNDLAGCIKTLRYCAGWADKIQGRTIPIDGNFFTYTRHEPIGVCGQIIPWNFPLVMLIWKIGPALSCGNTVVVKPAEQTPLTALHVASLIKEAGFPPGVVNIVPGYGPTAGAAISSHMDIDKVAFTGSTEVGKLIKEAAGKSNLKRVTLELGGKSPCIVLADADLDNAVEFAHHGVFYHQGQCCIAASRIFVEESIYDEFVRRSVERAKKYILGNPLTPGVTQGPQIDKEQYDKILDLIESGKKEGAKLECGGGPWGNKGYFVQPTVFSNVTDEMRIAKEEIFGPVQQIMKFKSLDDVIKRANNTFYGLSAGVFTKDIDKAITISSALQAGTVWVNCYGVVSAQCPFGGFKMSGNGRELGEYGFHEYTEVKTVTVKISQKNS

SMILES	activity, negative = inhibition	Potency
COc1cc(/C=N/NC(=S)Nc2cccnc2)cc(OC)c1O	-4.07% (inactive)	–
Cc1ccc(Nc2c(F)c(F)c(F)c(F)c2C(=O)O)c(C)c1	1.05% (inactive)	–
C[C@H](NC(=O)c1ccccc1Cl)C(=O)OCCOc1cccc(Cl)c1	4.04% (inactive)	–
CC(C)[C@H](NC(=O)c1ccc(F)cc1)C(=O)OCC(=O)NC(=O)c1cccn1C	-0.435% (inactive)	–
COC(=O)c1cc(NC(=O)c2nn(C)c(=O)c3ccccc23)cc(C(=O)OC)c1	-2.63% (inactive)	–
COc1ccc(N2CC(C)Cn3c2nc2c3c(=O)n(Cc3ccccc3F)c(=O)n2C)c(OC)c1 (centres undefined)	–	17.8 µM (active)
CCc1cccc(OC2OC(CO)C(O)C(O)C2NC(C)=O)c1 (centres undefined)	2.58% (inactive)	–
COc1ccc(S(=O)(=O)Nc2ccc(S(=O)(=O)N3CCCCC3)cc2)cc1OC	–	0.562 µM (active)
CC(C)OC(=O)CN1CCN(c2ccc(Cl)cc2)CC1	-2.07% (inactive)	–
COc1ccc(-c2c(C)cc3oc(=O)cc(-c4ccccc4)c3c2C)cc1C=O	–	0.126 µM (active)
Cc1ccc(C)c(NC(=O)CCC(=O)NNC(=O)c2cccs2)c1	1.54% (inactive)	–
CC(=O)c1c(-c2ccccc2)c2ccccc2[nH]c1=O	-7.94% (inactive)	–
CCOC(=O)C1CCN(C(=O)C2(NC(=O)Nc3cccc(F)c3)CCCCC2)CC1	4.32% (inactive)	–
O=[N+]([O-])c1ccccc1NCc1ccc(Cl)cc1	4.53% (inactive)	–
Cc1nc2cnc(Nc3ccccc3)nc2n(Cc2ccc(F)cc2)c1=O	-0.0659% (inactive)	–
CCCCC(=O)Nc1nc(C)c(-c2csc(Nc3ccc(Cl)cc3)n2)s1	–	11.2 µM (active)
Cn1ccc(=NC=C(C#N)C#N)c2ccccc21	-12.3% (inactive)	–
CN(C)c1ccc(C=C2C(=O)OC3(CCCC3)OC2=O)cc1	–	0.251 µM (active)
CN(c1ccc(OCC(=O)OCC(=O)Nc2cccc([N+](=O)[O-])c2)cc1)S(=O)(=O)c1ccc(F)cc1	2.62% (inactive)	–
COc1ccccc1N1CCN(c2ccc([N+](=O)[O-])nc2)CC1	-3.73% (inactive)	–
Cc1cc(C)c(NC(=S)N2CCCC2C(=O)O)c(C)c1 (centres undefined)	–	22.4 µM (active)
Cn1cnc([N+](=O)[O-])c1Sc1ccccc1	–	11.2 µM (active)
Fc1cccc2ncnc(OCc3ccccc3)c12	-1.42% (inactive)	–

SMILES	activity, negative = inhibition	Potency
COc1ccc(C2CC(c3cccs3)Nc3nnnn32)cc1 (centres undefined)	-3.25% (inactive)	–
COc1cccc(CC(=O)N2CCc3nc(COc4ccccc4)c4c(c3C2)CO[C@@H](C)C4)c1	6.69% [at 13.5 µM] (inactive)	–
CCOC(=O)C1=C(C)NC(=S)NC1c1cccs1 (centres undefined)	–	3.16 µM (active)
Cc1ccc(-c2noc(CSc3nnc(-c4ccccc4)n3C)n2)cc1	-1.16% (inactive)	–
Cc1ccc(C2CC2C(=O)NN)cc1 (centres undefined)	–	14.1 µM (active)
Cc1nc(N)c(Br)c(C)c1Br	1.53% (inactive)	–
CN(CCc1cnn(C)c1)Cc1cn(C)nc1-c1ccccc1F	2.47% (inactive)	–
CNS(=O)(=O)c1ccc(N2CCCC2=O)c([N+](=O)[O-])c1	7.94% (inactive)	–
CC1CCCCC1NC(=O)COC(=O)Cc1ccc(Br)cc1 (centres undefined)	-8.2% (inactive)	–
Cc1ccc(NC(=O)CC(=O)Nc2ccc(C)cc2)cc1	4.23% (inactive)	–
Cc1cccc(N2C(=O)c3cccnc3C2=O)c1	2.24% (inactive)	–
Cc1ccnc(NC(=O)Cn2ccc([N+](=O)[O-])n2)c1	11.9% (inactive)	–
O=C(CN1CCN(S(=O)(=O)/C=C/c2ccccc2)CC1)Nc1ccc(N2CCOCC2)cc1	7.06% (inactive)	–
CCCC(=O)N1CCc2[nH]c3ccccc3c2C1	0.311% (inactive)	–
CN(c1ccccc1)S(=O)(=O)c1ccc(Cl)c(C(=O)OCC(=O)N2CCOCC2)c1	8.36% (inactive)	–
CCOC(=O)N1CCN(C(=O)c2ccccc2N(Cc2ccccc2)S(=O)(=O)c2ccc(OC)cc2)CC1	3.86% (inactive)	–
Cc1cc(C(=O)OCC(=O)NCc2ccco2)c(C)n1-c1ccccc1	-9.68% (inactive)	–
CC(=O)C1C(c2ccc(Cl)cc2)c2c(n[nH]c2C)CC1(C)O (centres undefined)	2.01% (inactive)	–
COc1ccc(-n2nnnc2SCc2nc(N)nc(N3CCOCC3)n2)cc1	17.4% (inactive)	–
COC(=O)c1ccc(CN2CCN(CCCc3ccccc3)C(CCO)C2)cc1 (centres undefined)	-0.394% (inactive)	–
CCOC(=O)C1(S(=O)(=O)c2ccccc2)CCN(Cc2ccccc2)CC1	-3.31% (inactive)	–
CN(C)S(=O)(=O)c1cc(NC(=O)CN2C(=O)NC3(CCCc4ccccc43)C2=O)ccc1Cl (centres undefined)	–	12.6 µM (active)
CC(C)Nc1nnc(SCC(=O)/C=C2\N(C)c3ccccc3C2(C)C)s1	-2.25% (inactive)	–

SMILES	activity, negative = inhibition	Potency
OCCCC1CCCCN1Cc1nc(Cc2ccccc2Cl)no1 (centres undefined)	4.73% (inactive)	–
CC1(C)Cc2cccc(OCC(=O)Nc3nccs3)c2O1	-3.74% (inactive)	–
Cc1ccc(-c2nc3c(cnn3-c3ccccc3)c(=O)o2)cc1	-7.8% (inactive)	–
COc1cccc(NC(=O)CC2C(=O)NCCN2C(=S)Nc2ccc(F)cc2)c1 (centres undefined)	4.8% (inactive)	–
C(=N\N1CCN(c2ccccn2)CC1)/C1=C(N2CCOCC2)C(=C/c2ccccc2)/CC1	–	8.91 µM (active)
CC(=O)Nc1ccc(/C=N/NC(=O)c2cccs2)cc1	3.71% (inactive)	–
O=C1N/C(=C/c2cccn2-c2ccccc2)C(=O)N1c1cccc(Cl)c1	-0.252% (inactive)	–
Cc1cccc(NC(=O)CSc2nc3[nH]ncc3c(=O)[nH]2)c1	6.36% (inactive)	–
COc1ccc(CC(=O)NCc2nnc(SCC(=O)Nc3ncc(C)s3)n2C)cc1	23.4% (inactive)	–
O=C1C(c2[nH]c3ccccc3c2O)=Nc2ccccc21	–	15.8 µM (active)
O=C(CCN1C(=O)COc2ccccc21)NCCCN1CCN(c2ccc(F)cc2)CC1	8.59% (inactive)	–
O=C(Nc1ccc(N2CCOCC2)nc1)c1c(F)cccc1F	7.81% (inactive)	–
CC(=O)c1cnc(SCC(=O)O)nc1C	6.8% (inactive)	–
Cc1nn(Cc2ccc(F)cc2)c(C)c1NC(=O)c1cccnc1Cl	10.5% (inactive)	–
CC1CC(C)CN(CC(=O)Nc2ccc(S(N)(=O)=O)cc2)C1 (centres undefined)	–	8.91 µM (active)
Cc1ccc(CN2CCN(Cc3ccccc3-c3ccco3)CC2CCO)o1 (centres undefined)	8.18% (inactive)	–
CCOC(=O)CNC(=O)N1c2ccccc2Sc2ccccc21	8.51% (inactive)	–
CCOc1cc(NC(=O)c2ccccn2)c(OCC)cc1NC(=O)c1ccc(OC)cc1	3.73% (inactive)	–
C/C(=N/NC(=O)CCc1ccccc1)c1ccco1	-1.48% (inactive)	–
CC1CCN(Cc2nc(-c3ccc(Cl)cc3)no2)CC1	0.85% (inactive)	–
COc1ccc2[nH]cc(CCNc3ncnc4ccc(-c5ccccc5CN(C)C)cc34)c2c1	7.41% (inactive)	–
CCCCC(CC)CNC(=O)CCCCn1c(=O)[nH]c2ccsc2c1=O (centres undefined)	0.924% (inactive)	–
Cc1cc(C)cc(OCC(=O)Nc2ccc(S(=O)(=O)Nc3ccccn3)cc2)c1	-1.38% (inactive)	–

SMILES	activity, negative = inhibition	Potency
O=[N+]([O-])/C(N=Nc1ccccc1)=N\Nc1ccccc1	–	14.1 µM (active)
C/C=C(/C)C(=O)OC1Cc2c(ccc3ccc(=O)oc23)OC1(C)C (centres undefined)	0.157% (inactive)	–
CCOC(=O)N1CCC(NC(=O)C(NS(=O)(=O)c2ccc3c(c2)CCN3C(=O)CC)C(C)C)CC1 (centres undefined)	-1.13% (inactive)	–
COc1cccc(CC2(CO)CCN(Cc3cnc(-c4cccc(C)c4)nc3)CC2)c1	-0.151% (inactive)	–
CC1COc2ccccc2N1S(=O)(=O)c1ccccc1 (centres undefined)	-0.879% (inactive)	–
Cc1ccc(C(=O)O)cc1NC(=O)c1ccc(Cn2nc(C)c(Cl)c2C)o1	-5.73% (inactive)	–
O=C(NC1CC1)c1cccc(Br)c1	2.69% (inactive)	–
CC(=O)Nc1cccc(-c2cnc3ccccc3n2)c1	3.58% (inactive)	–
COc1ccccc1NC(=O)CSc1nnc(Cn2nnc(-c3ccccc3)n2)n1-c1ccccc1	–	2.82 µM (active)
CCOC(=O)C1CCc2nc3ccccc3c(=O)n21 (centres undefined)	12.2% (inactive)	–
O=C(CNC(=O)C(c1ccccc1)c1ccccc1)N/N=C\c1ccc2c(c1)OCO2	4.74% (inactive)	–
CC(O)C(NS(=O)(=O)c1ccc(Cl)cc1)C(=O)OCc1cc([N+](=O)[O-])cc2c1OCOC2 (centres undefined)	1.81% (inactive)	–
CN(C)CCCN(C(=O)COc1ccccc1)c1nc2c(Cl)cccc2s1	2.64% (inactive)	–
CCN1CCC(=NNC(=O)c2ccc(C)c([N+](=O)[O-])c2)CC1	–	4.47 µM (active)
O=C(c1ccc(F)cc1)N1CCCC(c2nc(-c3cccs3)no2)C1 (centres undefined)	-8.32% (inactive)	–
Cc1ccsc1/C=N/n1c(=S)[nH]nc(C)c1=O	-0.343% (inactive)	–
COc1ccc(C(=O)CN2C(=O)NC(C)(c3ccc(C)cc3)C2=O)cc1OC (centres undefined)	8.24% (inactive)	–
Cc1nc2nc[nH]n2c(=O)c1C/C=C/c1ccccc1	3.08% (inactive)	–
CCOC(=O)Cc1ncccc1C(=O)Nc1ccc(OC(F)(F)F)cc1	0.304% (inactive)	–
CCOc1ccc(C(C)=O)cc1COC(=O)c1cnc(Cl)c(Cl)c1	–	0.708 µM (active)
C[C@@H](C(=O)Nc1ccc2ccccc2c1)[C@@H]1C[C@@]1(C)[C@@H](NC(=O)c1cccnc1)c1ccccc1	–	inactive and 22.4 µM (active)
CCOc1ccc(-n2cnc3c(=O)[nH]c(N)nc32)cc1	6.63% (inactive)	–
Nc1nc(NC(=O)/C=C/c2ccc(F)cc2)nn1-c1ccccc1	11.2% (inactive)	–

SMILES	activity, negative = inhibition	Potency
C=CCn1c(=O)c2ccccc2n2c(SCC(=O)N3CCCc4ccccc43)nnc12	–	4.47 µM (active)
COc1cccc(CNC(=O)CCN2C(=S)NC(C)(C)CC2C)c1 (centres undefined)	-4.03% (inactive)	–
COc1ccc(C2CC(c3ccccc3)=NN2C(=O)COC(=O)COc2ccccc2)cc1 (centres undefined)	-9.93% (inactive)	–
CCOC(=O)C1CCCN(C(=O)c2cccc(S(=O)(=O)N3CCOCC3)c2)C1 (centres undefined)	-5.73% (inactive)	–
O=C(c1ccc(Cl)c([N+](=O)[O-])c1)N1CCN(c2ccccc2)CC1	1.09% (inactive)	–
CCn1nc(C)c(CN2CCN(Cc3ccc(OC)c(C)c3C)C(CCO)C2)c1C (centres undefined)	-0.693% (inactive)	–
CCC(C(=O)NCc1ccc(OC)cc1)n1nc(C)n2c(cc3occc32)c1=O (centres undefined)	-10.2% (inactive)	–
COC(=O)c1ccc(CSc2nncn2N)cc1	10.2% (inactive)	–
CCOc1ccc(Cn2nnc(C(=O)NCc3ccccc3)c2N)cc1	-9.7% (inactive)	–
O=S(=O)(NCCc1ccc(F)cc1)c1cccc2cccnc12	-5.69% (inactive)	–
CCCSc1ncccc1C(=O)O	8.95% (inactive)	–
O=C(CN1CCN(C(=O)c2cccc(F)c2)CC1)Nc1ccccc1F	–	12.6 µM (active)
Cc1sc2nc(CSCC(=O)Nc3c(Cl)cccc3Cl)[nH]c(=O)c2c1C	-7.94% (inactive)	–
CC1=C(C(N)=O)C(c2sccc2C)n2nnnc2N1 (centres undefined)	–	20 µM (active)
O=C(/C=C/c1ccc(Cl)c([N+](=O)[O-])c1)c1cccnc1	-4.75% (inactive)	–
COc1ccc(/C=C(\C#N)C(=O)NCCCn2ccnc2)cc1	-1.14% (inactive)	–
COc1cc(/C=C/C2=CC(C)(C)NC(=S)N2)cc(OC)c1OC	–	3.98 µM (active)
COc1cc(C(=O)N(Cc2ccc(N(C)C)cc2)C2CCS(=O)(=O)C2)cc(OC)c1OC (centres undefined)	-4.2% (inactive)	–
COc1cc(C(=O)N[C@@H](C)C(=O)NCc2ccco2)cc(OC)c1OC	4.16% (inactive)	–
COc1cccc(-c2nc3n(n2)C(c2ccccc2Cl)C(C(N)=O)=C(C)N3)c1 (centres undefined)	-1.6% (inactive)	–
CCc1nnc(NC(=O)c2cccc(S(=O)(=O)N(C)c3ccc(OC)cc3)c2)s1	5.68% (inactive)	–
Cc1cc(C)n(-c2ccc(C(=O)O)cc2[N+](=O)[O-])n1	-4.66% (inactive)	–
